Screens from PubChem BioAssay.
Only a selection was taken, and hits are over-represented in it overall.
Pf Dd2 inh – qHTS Primary assay for Inhibitors of Plasmodium falciparum Dd2 growth in vitro. Potency, µM (doses to about 28.9 µM), inactives show top-dose activity, negative = inhibition, actives largely listed as inhibitors. AID 1347417, 2020. 4.3% of 120,000 active. P. falciparum Dd2 growth, SYBR Green, 72 h; active = well fitted inhibition curve with a large enough effect;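 note: plate controls were DMSO vehicle for no effect and reference drug for full effect; nearly all actives have a fitted effect of over 65% in size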
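Infected erythrocytes (Dd2, 0.3% parasitemia, 2.5% hematocrit final) are added to compound in RPMI-1640/Albumax II medium, grown 72 h at 37C in low oxygen, then lysed with saponin/Triton-X containing SYBR Green and read by fluorescence.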
* marks the source's active call; other numbers are inactive results; i = inactive; [ ] = dose if it differs, or a comment. Potency is the fitted concentration of half-maximal effect.

SMILES	Pf Dd2 inh
COc1ccc(-c2cc(-c3cccc(NC(C)=O)c3)cn3cncc23)cn1	2µM*
O=C(c1ccccc1)N1CCCC2(C1)C(=NC1CCCCC1)NC(=O)N2c1cc(F)cc(F)c1 (stereo not given)	3%
Cc1ccc(-c2nc3c(c(SCC(=O)N(C)c4ccccc4)n2)Cc2c(CO)cnc(C)c2O3)cc1	5.6µM*
CCOc1ccc(-n2c(-c3ccccc3)c(C)n3c4c(=O)n(C)c(=O)n(C)c4nc23)cc1	-7%
CCOC(=O)C1CCN(c2nc3ccccc3nc2Cl)CC1	i
COCC(=O)NC1CCC12CCN(C(=O)C1CC1)CC2 (stereo not given)	-7%
Cc1cc(CNC(=O)[C@@H]2CCC[C@@H](NC(=O)CC(C)C)CN(C)C(=O)C2)no1	5%[44.1 µM]
CCN(CC)c1ccc(C(=O)Nc2ccc3nc(N(CC)CC)cc(C)c3c2)cc1	-18%
Cc1cc(C)n(-c2nc3ccccc3nc2Nc2ccc(C(C)C)cc2)n1	-10%
Cc1c(Cl)cccc1NC(=O)N1CCCC(Cn2cnc3cccnc32)C1 (stereo not given)	i
COc1ccccc1N1CCN([C@@H]2[C@H](O)[C@H](CO)O[C@@H]2CNC(=O)NC(C)C)CC1	-2%
CNC(=O)c1cc[nH]c1C1CCCN(C(=O)c2ccc(OC)nc2)C1 (stereo not given)	3%
O=C(c1cccc(-c2ncc[nH]2)c1)N1CCCC(O)(CN2CCCC2)C1 (stereo not given)	10%
O=C(c1ccccc1)N1CCn2ncc(C(=O)N3CCOCC3)c2C1	-11%
O=c1[nH]c(C2CCCN(CC3CCCCC3)C2)nn1-c1ccccc1 (stereo not given)	i
CCCn1cc(S(=O)(=O)c2ccccc2)c(=O)c2cc(F)c(N3CCCC3)cc21	-12%
Cc1oc(C(O)c2cncnc2)nc1C(=O)Nc1ccc(N2CCOCC2)cc1 (stereo not given)	-1%[44.1 µM]
COc1ccc(OC)c(CNC(=O)c2ccc3c(c2)c(C)c(C)n3C)c1	-17%
O=C(NC1CCS(=O)(=O)C1)C1CCCCC(=O)N1Cc1ccccc1 (stereo not given)	20%
Cc1cccc(-n2nc(COc3ccccc3)nc2CN2CCOC2=O)n1	2%
CCn1ncc(C(=O)N2CCCn3ccnc3C2c2cnn(C)c2)c1C (stereo not given)	6%
COCc1cc(N2CCN(C)C3(CCC(=O)N(C)CC3)C2)ncn1 (stereo not given)	-4%
Cc1cc(F)ccc1NC(=O)CCSc1nc(-c2ccco2)cc(C(F)(F)F)n1	8.9µM*
C=CCNC(=O)N[C@H]1[C@H](O)[C@@H](Oc2ccccc2)[C@@H]2OC[C@H]1O2	22%[44.1 µM]
COc1ccc(-c2nc(C)nc3c2CCN(CC2CC2)CC3)cc1	i
SMILES	Pf Dd2 inh
Cc1noc(C)c1S(=O)(=O)N1CCC(Cc2nc(-c3cccnc3)n[nH]2)C1 (stereo not given)	-16%
O=C1NCC(=O)N2CCN(Cc3ccccc3-c3ccccc3)CC12 (stereo not given)	-12%
CC1(C)[C@H]2CC[C@@H](CNC(=O)c3ccc(F)cc3)[C@@H]1C2	11µM*
COCCN1CCC(N2CCN(C(=O)c3ccc(F)c(F)c3)CC2)C1=O (stereo not given)	-1%
COc1ccccc1CC(=O)NC1CCN(c2cc(C(F)(F)F)ncn2)CC1	34%
CCN(CC)c1cc(CCC(=O)N2CCN(c3ccc(Cl)cc3)CC2)ccn1	8.9µM*
COc1ccc(CN2CCNc3cnc(Nc4ccccc4)cc3C2)cc1	i
CC(C)CC(=O)Nc1c(C(=O)N2CCN(c3ccccc3F)CC2)oc2ccccc12	7.1µM*
COc1ccc(CN2CC[C@@H]3[C@H]2C(=O)NC[C@H](CCC(=O)NCc2ccc(F)cc2)N3C)cc1	i
CN(C)c1ccc(CN2Cc3[nH]cnc3C[C@H]2c2nc(-c3ccccc3)no2)cc1	-15%[44.1 µM]
Cc1cc(NC(=O)c2ccc3c(c2)N(Cc2cccc(Cl)c2)C(=O)c2ccccc2S3(=O)=O)ccc1Br	8.9µM*
CC(C)C(=O)NCC(=O)N1CCC2(CC1)Nc1ccccc1NC2=O	8%
O=C(Cn1nc2c(cc1=O)CCCC2)NCc1ccccn1	6%
CCCCOc1ccc(C(=O)NCCc2sc(-c3ccc(OC)c(OC)c3)nc2C)cc1	i
CCOc1ccc(S(=O)(=O)c2cn(Cc3cc(C)ccc3C)c3ccc(OCC)cc3c2=O)cc1	10µM*
CC(C)CCCC1CN(C(=O)CCN2CCCCCC2=O)CCO1 (stereo not given)	-6%
CCN(CC)[C@H]1[C@@H]2OC[C@@H](O2)[C@@H](NC(=O)Nc2cccc(OC)c2)[C@@H]1O	i
Oc1ccccc1-c1cc(-c2cccnc2)c2cncn2c1	0.35µM*
CCc1ccc(NC(=O)CN2C(=O)C3(SCC(=O)N3c3ccccc3)c3ccccc32)cc1 (stereo not given)	11µM*
Cc1ccc(C2=NC3(CCN(C(=O)Cc4ccc(F)cc4)CC3)ON2)cc1	-13%
CN(CC1CCOCC1)C(=O)c1ccc(F)c(F)c1	-13%
COCCCNC(=O)c1ccc2c(c1)N(Cc1ccccc1)C(=O)c1ccccc1S2	-15%
Cc1ccc(C)c(C(=O)N2CCN(C(=O)c3nnn4c3COC(c3ccc(Cl)cc3)C4)CC2)c1 (stereo not given)	i
CCOc1ccc(NC(=O)Cn2c(C)cc3nc4n(c(=O)c32)CCCCC4)cc1	-12%
CC(C)(C)C(=O)N1CCC(c2nn(-c3ccc(Cl)cc3)c(=O)[nH]2)CC1	8.9µM*
SMILES	Pf Dd2 inh
CCOc1cc(C2c3c(oc4cc(C)cc(C)c4c3=O)C(=O)N2CCO)ccc1O (stereo not given)	19%
O=C(Nc1ccc(F)cc1)c1ccc2c(c1)OCCN(CCC(F)(F)F)C2	i
O=C1N(C2CCOCC2)CCCC12CCN(c1ccc(Cl)cn1)C2 (stereo not given)	1%
CC1=C[C@@H](CNC(=O)COc2ccccc2)[C@H](C(C)C)C[C@H]1CC(=O)NCCN1CCOCC1	i
O=C(c1ccc(Oc2ccccc2)cc1)N1CCNc2cnc(Nc3cccnc3)nc2C1	13µM*
O=C1N(C2CCCCC2)C[C@H]2CN(Cc3cccc(OC(F)(F)F)c3)CCN12	-12%[44.1 µM]
CCn1cc(C(=O)N2CCN(c3ccc(C)cc3)C(C)C2)c(=O)c2cc(S(=O)(=O)N3CCCC3)ccc21 (stereo not given)	20%
CC1=C[C@@H](CN2CCC(CO)CC2)[C@H](C(C)C)C[C@H]1Cc1nnc(-c2ccc([N+](=O)[O-])cc2)o1	3.5µM*
Cc1[nH]cnc1CN1CCNc2cc(-c3ccccc3)ncc2C1	i
Cc1ccc(NC(=O)c2c(C)nc3sc(C(=O)Nc4ccc(F)cc4)c(N)c3c2-c2ccc(C)o2)c(C)c1	3.5µM*
O=C(O)c1cc(-n2c(/C=C\c3ccc(F)cc3)nc3ccccc3c2=O)ccc1Cl	-12%
Cc1ccc(C(=O)N2CCC3(CC2)CC(N(Cc2ccccc2)C2CC2)CCO3)s1 (stereo not given)	1.6µM*
Cc1ccsc1CN(C)Cc1c(C)n(C)n(-c2ccccc2)c1=O	4%
Cc1ccc(CNC(=O)c2ccc3c(c2)CN(Cc2cccc(F)c2F)CCO3)cc1	-14%
O=C(c1cccs1)N1CCC(Oc2ncccc2C(=O)N2CCCCC2)C1 (stereo not given)	i
N#Cc1nc(/C=C/c2ccc(F)cc2)oc1N1CCN(c2ccccc2)CC1	60%
CCc1cccc2c(C(CC(=O)NC(C)CC)c3ccc(OC)c(OC)c3)c[nH]c12 (stereo not given)	-4%
O=C1CC(c2ccccc2)N(S(=O)(=O)c2cccs2)CCCCCN1 (stereo not given)	i
Cc1ncc(S(C)(=O)=O)c(NCc2nnc3ccccn23)n1	8%
CCC(=O)N1C[C@@H]2C(=O)N(C)C(=O)[C@@H]2C1	30%
